Measurements published in PubChem BioAssay AID488969 (Vanderbilt High Throughput Screening Facility, 2010).
The full ranking holds about 110,000 compounds; the median of “z-score” is about -0.1, and the highest 2% start at about 2. What follows is part of a selection rich in the highest values, with near analogues and random picks from the rest. Active and inactive are the calls of the source.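 Rule for the calls: active = z-score in the third read window above 3 or below -3; inactive = the rest.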 Non-standard residues stand in square brackets, D forms with d. Residues, ends and D or L forms follow the SMILES beside them. ξ: configuration not given here. *: point of attachment. Boc = CC(C)(C)OC(=O)*; ξP = O=C(O)C1CCCN1

Each compound was assayed against Metabotropic glutamate receptor 8 (Rattus norvegicus) (UniProt P70579) (assay: mGluR8 Gi/Go-coupled signaling modulation – cell-based, rat, thallium flux, HTS, primary screen (AID 488969)). Conditions: HEK293 rat mGluR8, GIRK (G protein-gated inwardly rectifying potassium channel) thallium flux, FluoZin2; at 10 µM; stronger effect = higher value; submaximal glutamate (EC20) added with thallium.
Metabotropic glutamate receptor 8 (Rattus norvegicus), sequence (P70579 whole entry, looked up): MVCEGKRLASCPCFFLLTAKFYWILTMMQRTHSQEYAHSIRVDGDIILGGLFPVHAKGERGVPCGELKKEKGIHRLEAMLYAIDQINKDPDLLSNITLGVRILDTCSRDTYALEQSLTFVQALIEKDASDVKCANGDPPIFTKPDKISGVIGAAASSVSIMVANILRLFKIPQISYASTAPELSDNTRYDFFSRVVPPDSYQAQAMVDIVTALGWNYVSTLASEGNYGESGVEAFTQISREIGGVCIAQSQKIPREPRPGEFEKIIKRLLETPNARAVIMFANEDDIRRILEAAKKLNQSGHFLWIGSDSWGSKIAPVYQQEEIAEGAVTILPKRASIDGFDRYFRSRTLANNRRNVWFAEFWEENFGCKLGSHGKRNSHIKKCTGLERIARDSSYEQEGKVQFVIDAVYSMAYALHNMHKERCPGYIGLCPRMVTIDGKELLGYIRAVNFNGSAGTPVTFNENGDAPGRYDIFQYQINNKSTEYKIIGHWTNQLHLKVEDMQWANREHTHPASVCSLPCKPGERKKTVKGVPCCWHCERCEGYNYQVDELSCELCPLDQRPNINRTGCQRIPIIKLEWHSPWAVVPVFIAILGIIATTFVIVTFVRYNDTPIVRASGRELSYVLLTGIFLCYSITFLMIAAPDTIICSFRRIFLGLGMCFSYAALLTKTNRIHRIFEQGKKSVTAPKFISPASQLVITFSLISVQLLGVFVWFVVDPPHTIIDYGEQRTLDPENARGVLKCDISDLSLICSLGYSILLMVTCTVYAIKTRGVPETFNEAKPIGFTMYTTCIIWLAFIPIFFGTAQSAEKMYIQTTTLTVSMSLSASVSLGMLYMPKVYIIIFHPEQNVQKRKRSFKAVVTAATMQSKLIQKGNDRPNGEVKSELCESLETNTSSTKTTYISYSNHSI
Compound `CCCN(Cc1ccccc1)C(=S)Nc1cccc(C(F)(F)F)c1` has a z-score of -0.985. Compound `Cc1ccc2nc3ccc(N4CCCCCCC4)nn3c(=O)c2c1` has a z-score of -0.682. `CC(C)OCCCNC(=O)c1cc2c(=O)n(C)c3ccccc3c2n1C` was tested, and the z-score was -0.527. `CCc1ccc2nc(N3C(=O)C(O)=C(C(=O)c4ccco4)C3c3cccs3)sc2c1` (stereo unspecified) showed a z-score of -1.1. In the case of `Cc1ccc(NC(=S)Nc2ccc(Cl)c(Cl)c2)c(OC(F)F)c1`, the z-score is reported as 5.16 (active). Work on `Cc1ccc(C(C#N)c2ccc3c(C(F)(F)F)cc(C(F)(F)F)nc3n2)cc1` (stereo unspecified) yielded a z-score of 1.26. In the case of `COC(=O)c1ccc(NC(=S)NC(=O)c2cc(-c3ccccc3)nc3ccccc23)cc1`, the z-score is reported as 8.36 (active). Work on `CCc1ccc(-c2nc(CN3CCC(C(=O)NCCc4ccc(OC)c(OC)c4)CC3)c(C)o2)cc1` yielded a z-score of 0.471. `Cc1ccc2cc(CN(Cc3cccs3)Cc3nnnn3CC3CCCO3)c(=O)[nH]c2c1` (stereo unspecified) showed a z-score of -0.0837. Compound `O=C(CSc1n[nH]c(-c2cccnc2)n1)Nc1ccccc1` has a z-score of -0.272. For `COc1cccc(NC(=O)NCCCSC2CCCCC2)c1`, the z-score was 4.47 (active). `Cc1cc(OC(C)C)c2c(-c3ccccc3)cc(=O)oc2c1` showed a z-score of -0.594. Compound `Cc1ccccc1NC(=S)NCc1cccn1C` has a z-score of -0.488. `O=C(O)Cc1c(O)ccc2ccccc12` was tested, and the z-score was -0.0548. Compound `Cc1nc2cc(N3CCCCC3)c(NC(=O)c3ccncc3)cc2c(=O)n1Cc1ccc(Cl)cc1` has a z-score of -0.37. In the case of `c1ccc(-c2noc(CSc3nnnn3-c3ccccc3)n2)cc1`, the z-score is reported as 2.18. `CCOc1ccc2nc(NC(=O)CN3CCN(C)CC3)sc2c1` showed a z-score of 0.433. `COc1ccc(CNC(=O)c2ccc(-c3ccccc3)cc2)cc1` showed a z-score of -0.113. `CS(=O)(=O)N(CC(=O)Nc1ccccc1)Cc1ccc(Cl)cc1` was tested, and the z-score was 0.264. With `Cc1ccc(/C=N/Nc2ncc(Cl)cc2Cl)s1` the z-score was 0.576. `COc1cc(NC(=O)Cn2nnc(-c3ccncc3)n2)cc(OC)c1` was tested, and the z-score was 0.284. `COc1ccc(OC)c(CCNC(=O)Cn2sc3nc(C)cc(C)c3c2=O)c1` showed a z-score of 2.22. `CCN1CCN(CCCOc2ccc(-c3ccccc3)cc2)CC1` was tested, and the z-score was 4.56 (active). `Clc1cccc(Cl)c1Cn1cnc(=NCc2ccco2)c2[nH]cnc21` showed a z-score of -0.33. Work on `CCC(C)c1ccccc1NC(=O)COC(=O)c1ccc2c(c1)S(=O)(=O)c1ccccc1C2=O` (stereo unspecified) yielded a z-score of 2.17. For `CCCCC(=O)Nc1ncc2c(n1)CC(C)(C)CC2=O`, the z-score was 6.64 (active). For `CCCCN(C)S(=O)(=O)c1ccc(C(=O)Nc2nnc(-c3cccs3)o2)cc1`, the z-score was 7.18 (active). Compound `C=CCNC(=O)CC(C)C(CCCCC)C(=O)O` (stereo unspecified) has a z-score of -0.15. `CSC1=N/C(=C\c2ccc(F)cc2)C(=O)S1` gave a z-score of -0.817. In the case of `CC(OC(=O)Cc1coc2cc3c(cc12)CCC3)C(=O)NCc1ccc2c(c1)OCO2` (stereo unspecified), the z-score is reported as 0.706. Work on `O=C(Nc1ccon1)c1cc(-c2ccccc2)nc2ccccc12` yielded a z-score of -1.67. `Cc1ccc(Oc2ncnc3sccc23)cc1` showed a z-score of 0.102. For `C/C(N)=C(/C#N)C(=O)CSc1nc2ccccc2c(=O)n1CCCO`, the z-score was -0.389. `Cn1c(=O)c2c(ncn2CC(=O)OCC(=O)Nc2ccccc2Cl)n(C)c1=O` showed a z-score of -0.159. Compound `CCOC(=O)c1sc(NC(=S)NC(=O)c2ccccc2)c(C(=O)OCC)c1C` has a z-score of 0.582. With `CCc1ccc(Nc2nc3ccccc3c(=O)s2)cc1` the z-score was 2.82. In the case of `O=C(/C=C/c1ccccc1)NC(NC(=S)Nc1ccc(Cl)cc1Cl)C(Cl)(Cl)Cl` (stereo unspecified), the z-score is reported as 0.717. Compound `CC1=NN(C(=O)Cc2ccc(C)cc2)C(O)(c2cccnc2)C1` (stereo unspecified) has a z-score of 0.145. In the case of `CCOC(=O)Cc1csc(NC(=S)NC(=O)c2ccc(C)cc2)n1`, the z-score is reported as 8.13 (active). In the case of `Cc1ccc(Nc2nc3nonc3nc2N(C)C)cc1`, the z-score is reported as -0.0276. `COC(=O)CNC(=O)C1CCCN1C(=O)OC(C)(C)C` (stereo unspecified) (Boc-[ξP]-Gly-OMe) gave a z-score of -0.536. Work on `Cc1occc1C(=O)Nc1ccc2ccccc2c1` yielded a z-score of 2.19. With `CCCn1cc(NC(=O)c2cc(-c3ccccc3)on2)cn1` the z-score was 13 (active). With `O=C(NCCC1=CCCCC1)C1CCCN(S(=O)(=O)c2cccnc2)C1` (stereo unspecified) the z-score was 0.742. For `CC1=C/C(=N\NC(=O)c2ccccc2)CC1`, the z-score was -0.0871. `Cc1scc(-c2n[nH]c(=S)n2Cc2ccccc2)c1C` was tested, and the z-score was 0.854. Work on `CCC(C)n1c(SCc2ccc([N+](=O)[O-])cc2)nc2ccsc2c1=O` (stereo unspecified) yielded a z-score of 0.36. `COc1cc(C=O)c(Br)cc1OC1CCCC1` showed a z-score of 2.09. For `Cc1cc(N2CCN(c3nc(N4CCOCC4)nc4ccccc34)CC2)c2ccccc2n1`, the z-score was 0.213. Compound `CC(C)(C)C(=O)Nc1ccc(-c2cn3ccsc3n2)cc1` has a z-score of -1.44. `O=C(NCCc1ccc(Cl)cc1)C1CCCN(S(=O)(=O)c2cnc[nH]2)C1` (stereo unspecified) showed a z-score of 0.0211. For `COc1ccc(CCN2C(=O)CC(C(N)=O)SC2=Nc2ccccc2)cc1OC` (stereo unspecified), the z-score was 1.15. `CCN1C(=O)/C(=C/c2ccc(N3CCCC3)cc2)NC1=S` gave a z-score of 1.3. Compound `COC(=O)Cc1[nH]nc2c1C(c1c[nH]c3ccccc13)C(C#N)=C(N)O2` (stereo unspecified) has a z-score of -0.415. Work on `CCOc1ccc2nc(SC3CC(=O)N(c4ccc(C)cc4)C3=O)sc2c1` (stereo unspecified) yielded a z-score of 0.0229. `CCCCn1nnnc1SCC(=O)c1cc(Cl)ccc1OC` showed a z-score of -1.36. In the case of `CCCNC(=S)N1CCC(c2nc3cc(C)c(C)cc3[nH]2)CC1`, the z-score is reported as -0.228. With `NS(=O)(=O)c1ccc(CCNC(=O)CNC(=O)C2CCCCC2)cc1` the z-score was -0.063. `CCCc1cc(=O)n2[nH]c(-c3ccccc3)cc2n1` showed a z-score of 0.844. `CC(=O)Nc1nc2ccc(-c3nc4ccccc4o3)cc2s1` was tested, and the z-score was 2.69. `S=C(Nc1ccccc1)Nc1ccc(OCc2ccc(Cl)cc2Cl)cc1` was tested, and the z-score was -0.223. Work on `COc1cc(-c2nnc(-c3cc(OC)c(OC)c(OC)c3)o2)cc(OC)c1OC` yielded a z-score of -1.02. Compound `NC(=S)N=Nc1c(O)n(Cc2ccc(Br)cc2)c2ccccc12` has a z-score of -0.0836. `CCC(=O)N(Cc1cc2ccc(C)cc2n2nnnc12)C1CCCCC1` showed a z-score of -0.401. `CCC(=O)NC(=S)Nc1cccc(NC(=O)c2ccc(Cl)cc2Cl)c1` gave a z-score of 0.179. `O=C(CCNC(=O)c1ccccc1Cl)NCC12CC3CC(CC(C3)C1)C2` was tested, and the z-score was -0.16. `CN(C)CCN1C(=O)C(O)=C(C(=O)c2cc3ccccc3o2)C1c1ccc(N(C)C)cc1` (stereo unspecified) was tested, and the z-score was -0.145. With `Cc1cccc(NC(=S)N/C(=N/S(=O)(=O)c2ccccc2)c2ccccc2)c1` the z-score was 1.97. `O=C(NCc1ccco1)c1cc(-c2ccc3c(c2)OCO3)on1` gave a z-score of -0.862. Compound `COc1ccc(/C=N\NC(=O)/C(=C\Nc2nccc(C)n2)NC(=O)c2ccccc2)cc1` has a z-score of -0.263. In the case of `Cc1cccc(OCC(O)CN2C(C)(C)CC(O)CC2(C)C)c1` (stereo unspecified), the z-score is reported as 9.44 (active). `O=c1c2c(nc3cc(-c4cccc(Cl)c4)[nH]n13)CCC2` showed a z-score of 0.391. `O=c1c2ccc(Cl)cc2nc(-c2cccc(C(F)(F)F)c2)n1O` was tested, and the z-score was 10.9 (active). Work on `Clc1cccc2c1Sc1ccccc1CC2N1CCNCC1` (stereo unspecified) yielded a z-score of 0.386. In the case of `CCCC(=O)n1nc(-c2ccccc2)nc1N`, the z-score is reported as 9.34 (active). For `CN=Cc1sc2ccccc2c1O`, the z-score was 0.0625. Work on `CCCCOc1cccc(C(=O)NC(=S)Nc2cccc(C(F)(F)F)c2)c1` yielded a z-score of 1.84. `COc1cc(NC(=O)c2ccc(-c3ccc(Br)cc3)o2)ccc1NC(=O)C(C)C` gave a z-score of 0.116. Compound `COc1c(F)c(F)c(C(=O)Nc2ccc3oc(-c4ccncc4)nc3c2)c(F)c1F` has a z-score of -0.29. In the case of `CCOC(=O)C1CCN(C(=O)COc2ccc(Cl)cc2Cl)CC1`, the z-score is reported as -0.471. `N#CC1=C(S)N=C(N)C(c2nc(-c3ccccc3)cs2)C12CCCC2` (stereo unspecified) was tested, and the z-score was 0.271. `CCOc1ccc2oc(-c3ccccc3)c(C(=O)N3CCN(CCO)CC3)c2c1` was tested, and the z-score was -0.457. Compound `CCc1nnc(NC(=O)C2CCCN2S(=O)(=O)c2ccc(F)cc2)s1` (stereo unspecified) has a z-score of 0.145. In the case of `Cc1ccc(-c2cc(C(=O)N/N=C/C=C/c3ccco3)c3ccccc3n2)cc1C`, the z-score is reported as 2.64. With `CCn1c(=NC(=O)CSC(C)=O)sc2cc(OC)ccc21` the z-score was 0.477. Work on `Cc1cc(S(=O)(=O)NCC(=O)O)ccc1F` yielded a z-score of 0.254. In the case of `O=c1c2ccccc2nc(-c2ccccc2)n1/N=C/c1ccc([N+](=O)[O-])cc1`, the z-score is reported as 6.71 (active). Compound `Cc1cc(Cl)ccc1OCC(=O)Nc1ccccc1N1CCOCC1` has a z-score of 2.81. In the case of `COC(=O)c1cccc(NC(=O)CSc2nnc(COc3ccccc3)n2C)c1`, the z-score is reported as -0.736. In the case of `CSc1nc(C)cc(Oc2ccc(OCCOc3ccccc3)nn2)n1`, the z-score is reported as -0.702. `COc1ccc2c(=O)c3c(=O)n(Cc4ccco4)c(-c4ccco4)nc3oc2c1` showed a z-score of -0.397. For `Cc1cccc(-n2c(C)nc3cc(C(=O)NCc4ccc5c(c4)OCO5)ccc32)c1`, the z-score was 0.471. Work on `C=CCn1c(=N)c(C(=O)OCC)cc2c(=O)n3cccc(C)c3nc21` yielded a z-score of -0.017. For `COc1ccc(/C=N\NC(=S)SCN2C(=O)C3CCC(C)(C2=O)C3(C)C)cc1` (stereo unspecified), the z-score was 9.12 (active). With `CCn1c(SCc2ccc(C#N)cc2)nnc1-c1cccc(Cl)c1` the z-score was -0.177. Compound `COc1ccc(/C=N/NC(=O)c2ccccc2O)cc1CSc1ccccn1` has a z-score of 0.779. With `Cc1cccc2sc(NC(=O)CN3C(=O)c4ccccc4C3=O)nc12` the z-score was -0.16. For `O=C(NNC(=S)NC(=O)c1ccccc1[N+](=O)[O-])c1ccccc1Cl`, the z-score was -0.333. `O=C(CN1C2=NCCCN2c2ccccc21)c1ccc(Cl)cc1Cl` was tested, and the z-score was 0.287. With `CN1CCN(CCCNC(=O)c2cn(C3CCCCC3)c(=O)c3c2c2ccccc2n3C)CC1` the z-score was -0.464. `C=CCN1C(=O)/C(=C2/Sc3ccccc3N2CCCS(=O)(=O)O)SC1=S` gave a z-score of -0.352. With `O=S(=O)(Nc1cccc2nsnc12)c1ccccc1` the z-score was 0.265. Compound `CCCN1CCN(C(=O)c2cn(CC(C)C)c(=O)c3cc(OC)c(OC)cc23)CC1` has a z-score of -0.37. In the case of `O=C(CC(NC(=O)c1ccccc1)c1ccccc1)Nc1cccc2ccccc12` (stereo unspecified), the z-score is reported as -0.0391. For `O=C(Nc1ccccc1C(=O)O)c1cccc(F)c1`, the z-score was -0.262. `CSc1ccccc1NC(=O)C1CC(c2ccccc2O)=NO1` (stereo unspecified) gave a z-score of -0.288. `Cc1ccc(Nc2c([N+](=O)[O-])cc(C(=O)N3CC(=O)Nc4ccccc43)cc2[N+](=O)[O-])c(C)c1` showed a z-score of -0.162. `O=C(NCc1cccs1)c1cc2c(s1)-c1ccccc1OC2` showed a z-score of -0.399. Compound `Cc1ccc2c(c1)c(=O)c(Br)c(C)n2Cc1ccccc1` has a z-score of -0.0481. `CCOC(=O)c1ccccc1NC(=O)Cc1ccccc1OC` showed a z-score of -0.663. Work on `CSc1ccn(CCC(=O)O)c(=O)n1` yielded a z-score of -0.489.
